From the supplement of paper PMC3334620
The full ranking holds about 33,000 sequences; the median of “E-score (-0.5 to 0.5)” is about -0.053, and the highest 2% start at about 0.37. The full list was thinned out, with the highest values kept by preference.

biological target: Hap1 (UniProt P0CE41); assay: PBM E-score (8-mer binding enrichment) (E-score (-0.5 to 0.5)); higher = stronger / more preferred TF binding; conditions: protein concentration: 200 nM; construct: GST-DNA-binding domain
Experimental: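 Universal 'all 10-mer' protein binding microarrays (Agilent AMADID 015681) probed with GST-tagged S. cerevisiae TFs (full-length or DBD) made by in vitro transcription/translation (PURExpress), about 100-200 nM. Bound TF was detected with fluorescent anti-GST. Each ungapped 8-mer (which stands for itself and its reverse complement) is scored by the PBM enrichment score (E-score), a modified Wilcoxon-Mann-Whitney statistic from -0.5 to +0.5, computed with the Universal PBM Analysis Suite. Scale: above 0.35 generally sequence-specific binding.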

UniProt P0CE41, sequence (P0CE41 whole entry, the tested form may be a part): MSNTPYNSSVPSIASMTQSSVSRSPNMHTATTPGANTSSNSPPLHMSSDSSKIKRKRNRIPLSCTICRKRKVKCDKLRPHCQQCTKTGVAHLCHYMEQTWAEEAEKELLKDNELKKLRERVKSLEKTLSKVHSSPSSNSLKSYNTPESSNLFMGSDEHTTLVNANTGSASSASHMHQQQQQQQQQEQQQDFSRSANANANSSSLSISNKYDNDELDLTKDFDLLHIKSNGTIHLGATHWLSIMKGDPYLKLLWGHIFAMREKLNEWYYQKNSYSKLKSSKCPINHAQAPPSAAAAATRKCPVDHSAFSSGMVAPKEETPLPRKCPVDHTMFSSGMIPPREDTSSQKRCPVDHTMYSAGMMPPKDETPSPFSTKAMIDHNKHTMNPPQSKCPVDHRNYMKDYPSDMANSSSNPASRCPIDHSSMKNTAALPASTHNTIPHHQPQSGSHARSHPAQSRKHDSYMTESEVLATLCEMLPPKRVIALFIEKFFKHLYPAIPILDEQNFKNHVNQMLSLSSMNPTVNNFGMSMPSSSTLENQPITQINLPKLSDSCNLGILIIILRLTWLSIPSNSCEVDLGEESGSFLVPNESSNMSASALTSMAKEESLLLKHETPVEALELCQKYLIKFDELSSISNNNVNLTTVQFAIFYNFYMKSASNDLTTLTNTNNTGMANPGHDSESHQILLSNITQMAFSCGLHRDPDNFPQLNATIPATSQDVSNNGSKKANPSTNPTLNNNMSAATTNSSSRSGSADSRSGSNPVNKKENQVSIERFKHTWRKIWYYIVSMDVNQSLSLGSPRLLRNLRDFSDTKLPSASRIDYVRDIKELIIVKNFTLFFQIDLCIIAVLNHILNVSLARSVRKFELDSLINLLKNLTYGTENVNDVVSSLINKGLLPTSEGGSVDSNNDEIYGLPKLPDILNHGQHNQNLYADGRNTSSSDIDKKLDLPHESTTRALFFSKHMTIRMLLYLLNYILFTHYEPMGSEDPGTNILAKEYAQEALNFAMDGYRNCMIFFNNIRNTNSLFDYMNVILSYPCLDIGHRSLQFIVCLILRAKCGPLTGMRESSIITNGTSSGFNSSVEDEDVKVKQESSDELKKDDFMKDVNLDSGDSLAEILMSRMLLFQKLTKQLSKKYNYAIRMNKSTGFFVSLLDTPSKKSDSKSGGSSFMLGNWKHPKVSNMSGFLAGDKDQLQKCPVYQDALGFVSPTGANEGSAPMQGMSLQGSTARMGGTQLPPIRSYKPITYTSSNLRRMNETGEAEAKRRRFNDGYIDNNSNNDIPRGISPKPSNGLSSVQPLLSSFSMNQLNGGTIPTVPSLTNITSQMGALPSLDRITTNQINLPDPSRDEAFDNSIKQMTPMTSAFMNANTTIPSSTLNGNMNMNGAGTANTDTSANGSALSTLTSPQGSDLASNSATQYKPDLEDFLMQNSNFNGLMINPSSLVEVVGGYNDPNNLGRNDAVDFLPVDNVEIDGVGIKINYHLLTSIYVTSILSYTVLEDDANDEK

Compared with CCTTGAGA, GCGTTGTA is lower in “PBM E-score” value: -0.0628 for the first, -0.0982 for the second.

Compared with AACACCAA, TAGATAGA is higher in “PBM E-score” value: -0.314 for the first, -0.111 for the second.

First: GGCGAACC
Second: CCCGCAAC
The “PBM E-score” value of the first is lower: 0.0857 for the first, 0.277 for the second.

First: ACCAGACC
Second: ATTTCTGG
The “PBM E-score” value of the first is higher: 0.0586 for the first, -0.13 for the second.

First: GGTAAATA
Second: ATCCCCTG
The “PBM E-score” value of the first is higher: 0.0374 for the first, -0.324 for the second.

Going from ATCCCGGA to ATCCCCGG, the “PBM E-score” value rises from 0.36 to 0.426.

Going from ATCCCGGC to ATCCCCGC, the “PBM E-score” value rises from 0.339 to 0.371.

Compared with ATCCCCCC, ATCCCCGA is higher in “PBM E-score” value: -0.00218 for the first, 0.44 for the second.

First: ATCCCCCG
Second: CTCCCCGA
The “PBM E-score” value of the first is higher: 0.366 for the first, 0.247 for the second.

Compared with ATCCCGGG, CTCCCCGC is lower in “PBM E-score” value: 0.376 for the first, 0.204 for the second.

Going from GTCCCCGA to AGGGAATG, the “PBM E-score” value falls from 0.269 to -0.197.

Going from AACACCCT to GACCTCTC, the “PBM E-score” value rises from -0.0622 to 0.0308.

Going from CCTATCAA to ACATGGAC, the “PBM E-score” value falls from -0.119 to -0.143.

First: TGCGAGAA
Second: ATAGGGAG
The “PBM E-score” value of the first is higher: -0.143 for the first, -0.147 for the second.

Going from CTAGAGAA to GCCAGACC, the “PBM E-score” value rises from -0.207 to 0.0912.

Compared with ACAGCTAC, TTAGAAAA is higher in “PBM E-score” value: -0.11 for the first, -0.0981 for the second.

Compared with AATCGCAC, GGGAGAAA is higher in “PBM E-score” value: -0.23 for the first, 0.0441 for the second.

First: TCGAGAAA
Second: GCGAGAAA
The “PBM E-score” value of the first is lower: -0.271 for the first, 0.116 for the second.

Going from CGGAGAAA to CCGAGAAA, the “PBM E-score” value falls from 0.413 to 0.4.

First: AGGAGAAG
Second: CGGAGAAC
The “PBM E-score” value of the first is lower: -0.149 for the first, 0.36 for the second.

Going from TGGAGAAA to CGGAGAAG, the “PBM E-score” value rises from -0.0481 to 0.378.

Going from CTACTACC to TAACTTAA, the “PBM E-score” value falls from 0.068 to 0.0501.

Going from CATATGGG to ACCACACT, the “PBM E-score” value falls from 0.0423 to -0.0326.

Compared with CACACCGG, AACACCGG is higher in “PBM E-score” value: 0.288 for the first, 0.409 for the second.

Compared with CCCACCGC, AACACCTG is lower in “PBM E-score” value: 0.153 for the first, -0.0827 for the second.

First: CCCACCGA
Second: CCCACCGG
The “PBM E-score” value of the first is lower: 0.0319 for the first, 0.374 for the second.

Compared with AACACCGC, AACACCGT is lower in “PBM E-score” value: 0.278 for the first, 0.245 for the second.

Compared with AACACCGA, GCAACCCC is lower in “PBM E-score” value: 0.446 for the first, 0.0182 for the second.

Compared with ATGGAGTC, AACGGTAG is higher in “PBM E-score” value: -0.104 for the first, -0.00937 for the second.

Going from CCGATGTC to CCGCACCC, the “PBM E-score” value falls from 0.295 to 0.209.

Compared with GTTCCGCA, ATTCCGGA is higher in “PBM E-score” value: 0.209 for the first, 0.432 for the second.

Going from CTTCCGGA to GTTCCGGA, the “PBM E-score” value falls from 0.404 to 0.383.

Compared with ATTCCGCA, GTTCCGAA is higher in “PBM E-score” value: 0.196 for the first, 0.331 for the second.

Going from CTTCCGGC to ATTCCGTA, the “PBM E-score” value falls from 0.275 to 0.259.

Compared with CTTCCGTA, GATGAGGC is lower in “PBM E-score” value: 0.262 for the first, -0.0801 for the second.

Going from AAATCGGT to ACGGGCCC, the “PBM E-score” value falls from 0.246 to 0.214.

Compared with CCCTCACG, GAACCATA is higher in “PBM E-score” value: -0.262 for the first, -0.0291 for the second.

Compared with CTAAAACC, AGGAATGC is lower in “PBM E-score” value: 0.291 for the first, -0.253 for the second.

Going from GCTCCGGA to ACTCCGTG, the “PBM E-score” value falls from 0.444 to 0.292.

First: CCTCCGGC
Second: CCTCCGAC
The “PBM E-score” value of the first is higher: 0.399 for the first, 0.28 for the second.

First: CCTCCGTA
Second: GCTCCGTA
The “PBM E-score” value of the first is lower: 0.246 for the first, 0.297 for the second.

Compared with ACTCCTGG, CCTCCGGA is higher in “PBM E-score” value: -0.171 for the first, 0.418 for the second.

Compared with GCTCCGCA, ACTCCGGG is higher in “PBM E-score” value: 0.164 for the first, 0.39 for the second.

First: CCTCCGCA
Second: CCTCCGTC
The “PBM E-score” value of the first is higher: 0.173 for the first, 0.113 for the second.

Going from AGTCTTCC to CGCCGTCC, the “PBM E-score” value rises from -0.0885 to 0.0969.

Going from ACAATCAT to GGTAGGAC, the “PBM E-score” value rises from -0.0714 to 0.0611.

Going from ACTCCGCC to ACTCCGGA, the “PBM E-score” value rises from 0.306 to 0.461.

Going from ACTCCGGC to ACTCCGCA, the “PBM E-score” value falls from 0.389 to 0.156.

First: ACTCCGTC
Second: ACTCCGTA
The “PBM E-score” value of the first is higher: 0.3 for the first, 0.244 for the second.
